# Experimental data: the supplement of paper PMC6555819
# Columns and labels:
# Test in all cases: PBM binding z-score (relative to random genomic background probes); higher = stronger binding; sequences stand for … in GC…GCGATTGACAGCGTAGAATGAAGG
# [1] = tested on: FXR:RXRa (NR concentration 270 nM, RXRa partner concentration 90 nM)
# Method in brief: (§1)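 Probes were double-stranded and carried 34-nt variable regions with direct-repeat seeds, single-nucleotide variants, half-site ablations and random human genomic background sequences, printed on custom Agilent 4×180K protein-binding microarrays. Arrays were incubated 1 h with ligand-free nuclear receptor dimers in PBS pH 7.4, 2% milk, 0.02% Triton X-100, 1 mM DTT, 0.2 mg/mL BSA and 0.4 mg/ml salmon testes DNA. Antibodies against each partner (one per run) detected binding, and scanned fluorescence was regression-normalized. Binding z-scores use the random background probes as reference.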
# [2] = tested on: LXRa:RXRa (NR concentration 270 nM, RXRa partner concentration 90 nM)
# Method in brief: as §1
# [3] = tested on: LXRa homodimer (NR concentration 270 nM)
# Method in brief: as §1
# [4] = tested on: LXRb:RXRa (NR concentration 270 nM, RXRa partner concentration 90 nM)
# Method in brief: as §1
# [5] = tested on: LXRb homodimer (NR concentration 270 nM)
# Method in brief: as §1
# [6] = tested on: PPARa:RXRa (NR concentration 270 nM, RXRa partner concentration 90 nM)
# Method in brief: as §1
# [7] = tested on: PPARg:RXRa (NR concentration 180 nM, RXRa partner concentration 90 nM)
# Method in brief: as §1
# [8] = tested on: PPARg:RXRa 270nM:90nM, anti-RXR (NR concentration 270 nM, RXRa partner concentration 90 nM)
# Method in brief: as §1
# [9] = tested on: PPARg:RXRa 30nM:10nM, anti-RXR (NR concentration 30 nM, RXRa partner concentration 10 nM)
# Method in brief: as §1
# [10] = tested on: PPARg:RXRa 90nM:30nM, anti-RXR (NR concentration 90 nM, RXRa partner concentration 30 nM)
# Method in brief: as §1
# [11] = tested on: PPARg:RXRa DBDmut IVT, anti-RXR (DBD mutation: RXRa K156A/R161A, NR concentration 270 nM, RXRa partner concentration 90 nM)
# Method in brief: as §1
# [12] = tested on: PPARg:RXRa IVT, anti-PPARg (NR concentration 270 nM, RXRa partner concentration 90 nM)
# Method in brief: as §1
# [13] = tested on: PPARg DBDmut:RXRa IVT, anti-PPARg (DBD mutation: PPARg1 K132A/R137A, NR concentration 270 nM, RXRa partner concentration 90 nM)
# Method in brief: as §1
# [14] = tested on: PPARg DBDmut IVT, anti-PPARg (DBD mutation: PPARg1 K132A/R137A, NR concentration 270 nM)
# Method in brief: as §1
# [15] = tested on: PPARg homodimer (NR concentration 180 nM)
# Method in brief: as §1
# [16] = tested on: PXR:RXRa (NR concentration 270 nM, RXRa partner concentration 90 nM)
# Method in brief: as §1
# [17] = tested on: PXR homodimer (NR concentration 270 nM)
# Method in brief: as §1
# [18] = tested on: RARa:RXR (NR concentration 270 nM, RXRa partner concentration 90 nM)
# Method in brief: as §1
# [19] = tested on: RARa homodimer (NR concentration 270 nM)
# Method in brief: as §1
# [20] = tested on: RARb:RXRa (NR concentration 270 nM, RXRa partner concentration 90 nM)
# Method in brief: as §1
Sequence,PBM binding z-score [1],PBM binding z-score [2],PBM binding z-score [3],PBM binding z-score [4],PBM binding z-score [5],PBM binding z-score [6],PBM binding z-score [7],PBM binding z-score [8],PBM binding z-score [9],PBM binding z-score [10],PBM binding z-score [11],PBM binding z-score [12],PBM binding z-score [13],PBM binding z-score [14],PBM binding z-score [15],PBM binding z-score [16],PBM binding z-score [17],PBM binding z-score [18],PBM binding z-score [19],PBM binding z-score [20]
CAAACTAGGTTAAGGTCAAAGTCGGTTTGTGCCA,5.87,5.27,3.87,4.36,1.08,5.45,7.13,6.97,5.07,7.2,7.61,7.5,2.24,3.72,4.36,5.2,3.07,5.71,2.29,4.32
TAATATAGGTAAACAGGTGAAAGTCCGTAAGTTA,0.323,0.622,0.406,0.745,0.296,3.34,5.42,4.89,2.54,4.16,6.47,6.56,2.22,1.8,2.01,0.69,0.586,1.12,1.5,0.768
CCTTATGGGTCAAGGTTATAGCACGGGTGGTACG,4.02,2.78,0.0856,2.3,-0.169,4.23,5.35,5.19,2.54,4.72,4.52,5.46,1.19,0.531,2.47,2.43,0.248,3.32,0.847,3.63
GATACAGGTTCAAGGCCAGAGTACGCGTATTGAT,1.85,1.7,0.305,1.41,-0.271,2.72,1.43,1.64,0.208,1.19,-0.252,0.582,-0.175,-0.432,1.38,1.9,0.971,1.61,0.647,1.79
CCTAGCAGGCCAGAGTCACTCAAGCATTTCGCTT,-0.525,-0.329,-0.444,-0.519,-1.47,-0.299,-0.117,-0.25,-0.904,-0.753,0.697,-0.158,-1.34,-1.29,0.134,-0.712,-0.709,-0.507,-0.47,-0.0457
CCCAGTTGGTCAGGAGGTCACACACCGGATATGA,3.51,3.58,1.99,3.58,0.535,4.21,3.56,3.79,1.07,3,0.556,3.46,-0.0435,-0.356,2.74,3.97,1.3,4.22,1.81,3.79
CTTACTGGGCCACGAAAGGTCATTGATTCAGTGA,5.51,6.24,4.47,5.13,0.827,5.66,6.99,6.33,4.14,5.7,7.15,7.26,1.25,0.41,3.04,5.88,2.14,5.98,0.212,4.38
CCAGACAGGTTAGAAGGTAACTCAGCCTCGATTA,0.224,0.466,0.473,0.483,0.172,0.816,0.402,0.288,-0.236,0.116,0.311,0.0619,-0.119,-0.234,1.19,0.328,0.257,0.828,0.903,0.829
CCGACTGGGGCACAGGTTACCATACTCAGTACGA,0.0382,0.072,-0.0129,0.247,-0.88,2.71,6.11,5.67,4.13,6.28,3.76,4.97,-0.354,-0.501,1.14,0.174,-0.362,0.462,0.15,1.07
CCTAGCAAGCCAGGGTCACTCAAGCATTTCGCTT,2.31,1.92,-0.142,2.16,-1.12,3.13,0.169,1.09,-0.503,0.224,-0.127,0.222,-0.962,-1.46,0.888,2.78,0.054,3.42,-0.000742,2.41
CCTAGCCGGCCAGGGTCACTCAAGCATTTCGCTT,2.27,1.64,-0.316,2.03,-0.922,2.97,0.0332,0.958,-0.474,0.121,-0.601,0.147,-1.32,-1.69,0.756,2.84,-0.583,3.45,-0.658,2.56
CAAACTAGGTCAAAGCTCAAAGTCGAGCCAACCA,4.62,3.4,0.633,2.4,0.592,5.71,10.2,8.74,9.03,9.54,8.73,8.57,5.63,0.922,1.88,1.33,0.241,2.86,0.284,3.84
TGTCAAAGTTCAAAGGTAACGTTAGTATCCACAC,7.28,6.46,4.63,4.65,1.95,5.88,8.96,7.52,5.52,7.18,0.507,4.64,0.572,1.49,2.93,5.67,4.38,6.71,1.65,5.29
ACAGACAGGTGCTGAAGGTAACTCAGGCTATCAT,-0.388,-0.633,-0.46,-0.677,-0.731,-0.462,0.398,-0.189,-0.203,-0.342,-0.133,-0.503,-0.162,0.258,-0.279,-0.445,-0.113,-0.341,-0.406,-0.476
